Several values for one entry are separate records, joined by “and”; a condition that tells them apart may be missing. Equal entries are not always repeated. Hit rate of the full screen: of about 5,500 compounds, about 2,000 (36%) were called active. Not shown: some 18% with an inconclusive outcome. Rule as the data show it: active = normalized growth mostly below about 0.91 (no sharp cut-off); inconclusive = no clear call, values can overlap the other calls; inactive = mostly above about 0.92. Some of the results follow.
Assay: chemical genetic growth profiling, strain panel (AID 1159580);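 also: tested at 20 µM; growth read once vehicle control cultures reached saturation at 30 °C; 1 = growth at the plate median or of vehicle wells; lower values mean less growth of the strain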
Details: growth OD
[1] = S. cerevisiae deletion strains, locus YDL101C, strain DUN1, hits give low values
[2] = S. cerevisiae deletion strains, locus YHR030C, strain SLT2, hits give low values
[3] = S. cerevisiae deletion strains, locus YHR079C, strain IRE1, hits give low values
[4] = S. cerevisiae deletion strains, locus YJL095W, strain BCK1, hits give low values
[5] = S. cerevisiae deletion strains, locus YJR066W, strain TOR1, hits give low values
[6] = S. cerevisiae deletion strains, locus YLR113W, strain HOG1, hits give low values
[7] = S. cerevisiae deletion strains, locus YNL183C, strain NPR1, hits give low values
[8] = S. cerevisiae deletion strains, locus YOR061W, strain CKA2, hits give low values
[9] = S. cerevisiae deletion strains, locus YOR231W, strain MKK1, hits give low values
[10] = S. cerevisiae deletion strains, locus YPL256C, strain CLN2, hits give low values

Measured: normalized growth

CCN(CC)CCNC(=O)COc1ccc(OC)cc1
inactive: S. cerevisiae deletion strains, locus YAL013W, strain DEP1, hits give low values 1 | S. cerevisiae deletion strains, locus YBR021W, strain FUR4, hits give low values 1.01 | S. cerevisiae deletion strains, locus YBR229C, strain ROT2, hits give low values 0.995 | S. cerevisiae deletion strains, locus YCL029C, strain bik1, hits give low values 0.983 | S. cerevisiae deletion strains, locus YDL035C, strain GPR1, hits give low values 1.02 | S. cerevisiae deletion strains, locus YDL074C, strain BRE1, hits give low values 0.989 | [1] 0.993 | S. cerevisiae deletion strains, locus YDL134C, strain PPH21, hits give low values 1.01 | S. cerevisiae deletion strains, locus YDL185W, strain tfp1, hits give low values 0.964 | S. cerevisiae deletion strains, locus YDL192W, strain arf1, hits give low values 0.995 | S. cerevisiae deletion strains, locus YDR101C, strain arx1, hits give low values 0.973 | S. cerevisiae deletion strains, locus YDR150W, strain NUM1, hits give low values 0.993 | S. cerevisiae deletion strains, locus YDR162C, strain NBP2, hits give low values 1.01 | S. cerevisiae deletion strains, locus YDR318W, strain mcm21, hits give low values 0.988 | S. cerevisiae deletion strains, locus YDR388W, hits give low values 0.997 | S. cerevisiae deletion strains, locus YDR502C, strain sam2, hits give low values 1.01 | S. cerevisiae deletion strains, locus YEL061C, strain CIN8, hits give low values 1 | S. cerevisiae deletion strains, locus YER110C, hits give low values 0.989 | S. cerevisiae deletion strains, locus YER155C, strain BEM2, hits give low values 0.998 | S. cerevisiae deletion strains, locus YER167W, strain BCK2, hits give low values 1.01 | S. cerevisiae deletion strains, locus YGL078C, strain dbp3, hits give low values 0.997 | S. cerevisiae deletion strains, locus YGL086W, strain mad1, hits give low values 1.02 | S. cerevisiae deletion strains, locus YGL248W, strain PDE1, hits give low values 0.995 | S. cerevisiae deletion strains, locus YGR078C, strain PAC10, hits give low values 0.992 | S. cerevisiae deletion strains, locus YGR135W, strain pre9, hits give low values 1.01 | S. cerevisiae deletion strains, locus YGR229C, strain SMI1, hits give low values 1.01 | S. cerevisiae deletion strains, locus YGR252W, strain gcn5, hits give low values 1.15 | [2] 0.995 and 0.975 | S. cerevisiae deletion strains, locus YHR079C, strain IRE1 (second series), hits give low values 0.986 | [3] 0.965 | S. cerevisiae deletion strains, locus YHR094C, strain hxt1, hits give low values 0.981 | S. cerevisiae deletion strains, locus YHR129C, strain ARP1, hits give low values 0.994 | S. cerevisiae deletion strains, locus YHR200W, strain rpn10, hits give low values 0.989 | S. cerevisiae deletion strains, locus YIL066C, strain RNR3, hits give low values 0.999 | S. cerevisiae deletion strains, locus YIL073C, strain SPO22, hits give low values 0.974 | S. cerevisiae deletion strains, locus YIL125W, strain kgd1, hits give low values 1 | S. cerevisiae deletion strains, locus YIR030C, strain dcg1, hits give low values 0.999 | [4] 0.983 and 0.978 | S. cerevisiae deletion strains, locus YJL134W, strain LCB3, hits give low values 0.994 | S. cerevisiae deletion strains, locus YJL168C, strain set2, hits give low values 0.981 | S. cerevisiae deletion strains, locus YJL187C, strain SWE1 (second series), hits give low values 0.984 | S. cerevisiae deletion strains, locus YJR043C, strain POL32, hits give low values 0.971 | [5] 0.939 | S. cerevisiae deletion strains, locus YJR075W, strain HOC1, hits give low values 0.983 | S. cerevisiae deletion strains, locus YKL009W, strain mrt4, hits give low values 1.02 | S. cerevisiae deletion strains, locus YKL068W, hits give low values 0.983 | S. cerevisiae deletion strains, locus YKL085W, strain MDH1 (second series), hits give low values 0.981 | S. cerevisiae deletion strains, locus YKL085W, strain MDH1, hits give low values 0.981 | S. cerevisiae deletion strains, locus YKL190W, strain CNB1, hits give low values 0.997 | S. cerevisiae deletion strains, locus YKR001C, strain vps1, hits give low values 1.02 | S. cerevisiae deletion strains, locus YLR039C, strain RIC1, hits give low values 1.06 | S. cerevisiae deletion strains, locus YLR058C, strain SHM2, hits give low values 1 | S. cerevisiae deletion strains, locus YLR102C, strain apc9, hits give low values 0.991 | [6] 0.969 | S. cerevisiae deletion strains, locus YLR262C, strain YPT6, hits give low values 1.05 | S. cerevisiae deletion strains, locus YLR268W, strain sec22, hits give low values 0.96 | S. cerevisiae deletion strains, locus YLR330W, strain CHS5, hits give low values 0.989 | S. cerevisiae deletion strains, locus YLR342W, strain FKS1 (second series), hits give low values 1.06 | S. cerevisiae deletion strains, locus YLR371W, strain rom2, hits give low values 0.99 | S. cerevisiae deletion strains, locus YLR418C, strain cdc73, hits give low values 1.01 | S. cerevisiae deletion strains, locus YML016C, strain PPZ1, hits give low values 1.01 | S. cerevisiae deletion strains, locus YML032C, strain rad52, hits give low values 0.97 | S. cerevisiae deletion strains, locus YML124C, strain tub3, hits give low values 0.996 | S. cerevisiae deletion strains, locus YMR078C, strain ctf18, hits give low values 0.978 | S. cerevisiae deletion strains, locus YMR223W, strain ubp8, hits give low values 1.04 | S. cerevisiae deletion strains, locus YMR263W, strain SAP30, hits give low values 0.982 | S. cerevisiae deletion strains, locus YMR307W, strain GAS1, hits give low values 1.05 | S. cerevisiae deletion strains, locus YNL067W, strain RPL9B, hits give low values 0.97 | S. cerevisiae deletion strains, locus YNL128W, strain TEP1, hits give low values 0.994 | S. cerevisiae deletion strains, locus YNL153C, strain GIM3, hits give low values 0.988 | [7] 0.937 | S. cerevisiae deletion strains, locus YNL233W, strain BNI4, hits give low values 1.01 | S. cerevisiae deletion strains, locus YNL250W, strain rad50, hits give low values 0.993 | S. cerevisiae deletion strains, locus YNL271C, strain bni1, hits give low values 0.987 | S. cerevisiae deletion strains, locus YNL298W, strain CLA4, hits give low values 0.993 | S. cerevisiae deletion strains, locus YNL307C, strain MCK1, hits give low values 0.999 | S. cerevisiae deletion strains, locus YNL322C, strain KRE1, hits give low values 0.992 | S. cerevisiae deletion strains, locus YNR052C, strain pop2, hits give low values 0.984 | S. cerevisiae deletion strains, locus YOL006C, strain TOP1, hits give low values 1.01 | S. cerevisiae deletion strains, locus YOL012C, strain htz1 0.754 | S. cerevisiae deletion strains, locus YOL147C, strain pex11, hits give low values 0.997 | [8] 1.01 | S. cerevisiae deletion strains, locus YOR069W, strain VPS5, hits give low values 0.998 | S. cerevisiae deletion strains, locus YOR136W, strain idh2, hits give low values 1.01 | S. cerevisiae deletion strains, locus YOR144C, strain elg1, hits give low values 0.998 | S. cerevisiae deletion strains, locus YOR184W, strain ser1, hits give low values 0.983 | [9] 0.964 | S. cerevisiae deletion strains, locus YOR316C, strain cot1, hits give low values 0.981 | S. cerevisiae deletion strains, locus YPL055C, strain LGE1, hits give low values 0.949 | S. cerevisiae deletion strains, locus YPL241C, strain CIN2, hits give low values 1.01 | [10] 0.972 | S. cerevisiae deletion strains, locus YPR119W, strain clb2, hits give low values 0.99 | S. cerevisiae deletion strains, locus YPR141C, strain kar3, hits give low values 0.992 | S. cerevisiae deletion strains, locus YPR163C, strain tif3, hits give low values 0.994 | S. cerevisiae deletion strains, locus YPR167C, strain met16, hits give low values 0.975 | S. cerevisiae deletion strains, strain wtn01, hits give low values 0.962 | S. cerevisiae strains, strain wild type, hits give low values 1

NNC(=O)COc1ccc(C2SCCS2)cc1
active: [1] 0.337 | S. cerevisiae deletion strains, locus YDL214C, strain PRR2, hits give low values 0.16 | S. cerevisiae deletion strains, locus YDR477W, strain SNF1, hits give low values 0.197 | S. cerevisiae deletion strains, locus YER123W, strain YCK3, hits give low values 0.148 | S. cerevisiae deletion strains, locus YER133W, strain GLC7, hits give low values 0.4 | S. cerevisiae deletion strains, locus YFR019W, strain FAB1, hits give low values 0.144 | S. cerevisiae deletion strains, locus YGR040W, strain KSS1, hits give low values 0.233 | S. cerevisiae deletion strains, locus YGR052W, strain FMP48, hits give low values 0.152 | S. cerevisiae deletion strains, locus YGR092W, strain DBF2, hits give low values 0.13 | [2] 0.104 | [3] 0.127 | S. cerevisiae deletion strains, locus YHR082C, strain KSP1, hits give low values 0.188 | S. cerevisiae deletion strains, locus YHR205W, strain SCH9, hits give low values 0.162 | [4] 0.128 | S. cerevisiae deletion strains, locus YJL157C, strain FAR1, hits give low values 0.163 | S. cerevisiae deletion strains, locus YJR066W, strain TOR1 (second series), hits give low values 0.156 | [5] 0.159 | S. cerevisiae deletion strains, locus YKL048C, strain ELM1, hits give low values 0.215 | S. cerevisiae deletion strains, locus YKL067W, strain YNK1, hits give low values 0.141 | S. cerevisiae deletion strains, locus YKL101W, strain HSL1, hits give low values 0.153 | S. cerevisiae deletion strains, locus YKL203C, strain TOR2, hits give low values 0.209 | [6] 0.171 | S. cerevisiae deletion strains, locus YLR133W, strain CKI1, hits give low values 0.194 | S. cerevisiae deletion strains, locus YLR403W, strain SFP1, hits give low values 0.152 | S. cerevisiae deletion strains, locus YML070W, strain DAK1, hits give low values 0.145 | S. cerevisiae deletion strains, locus YMR205C, strain PFK2 (second series), hits give low values 0.151 | S. cerevisiae deletion strains, locus YMR277W, strain FCP1, hits give low values 0.85 | S. cerevisiae deletion strains, locus YNL020C, strain ARK1, hits give low values 0.195 | [7] 0.187 | S. cerevisiae deletion strains, locus YNL207W, strain RIO2, hits give low values 0.829 | S. cerevisiae deletion strains, locus YNL307C, strain MCK1 (second series), hits give low values 0.157 | S. cerevisiae deletion strains, locus YOL136C, strain PFK27, hits give low values 0.159 | [8] 0.115 | S. cerevisiae deletion strains, locus YOR119C, strain RIO1, hits give low values 0.183 | [9] 0.159 | S. cerevisiae deletion strains, locus YPL031C, strain PHO85, hits give low values 0.201 | S. cerevisiae deletion strains, locus YPL153C, strain RAD53, hits give low values 0.181 | S. cerevisiae deletion strains, locus YPL204W, strain HRR25, hits give low values 0.234 | [10] 0.173 | S. cerevisiae deletion strains, locus YPR106W, strain ISR1, hits give low values 0.575 | S. cerevisiae deletion strains, locus YPR111W, strain DBF20, hits give low values 0.608 | S. cerevisiae deletion strains, strain NNK1, hits give low values 0.24
inactive: S. cerevisiae deletion strains, locus YBL105C, strain PKC1, hits give low values 0.962 | S. cerevisiae deletion strains, locus YBR135W, strain CKS1, hits give low values 0.954 | S. cerevisiae deletion strains, locus YBR136W, strain MEC1, hits give low values 0.986 | S. cerevisiae deletion strains, locus YBR160W, strain CDC28, hits give low values 0.96 | S. cerevisiae deletion strains, locus YDL017W, strain CDC7, hits give low values 0.971 | S. cerevisiae deletion strains, locus YDL028C, strain MPS1, hits give low values 0.964 | S. cerevisiae deletion strains, locus YDL108W, strain KIN28, hits give low values 0.97 | S. cerevisiae deletion strains, locus YDR052C, strain DBF4, hits give low values 0.969 | S. cerevisiae deletion strains, locus YDR226W, strain ADK1, hits give low values 0.962 | S. cerevisiae deletion strains, locus YFR003C, strain YPI1, hits give low values 0.974 | S. cerevisiae deletion strains, locus YFR028C, strain CDC14, hits give low values 0.973 | S. cerevisiae deletion strains, locus YIL147C, strain SLN1, hits give low values 0.969 | S. cerevisiae deletion strains, locus YJR016C, strain ILV3, hits give low values 0.939 | S. cerevisiae deletion strains, locus YKL193C, strain SDS22, hits give low values 0.927 | S. cerevisiae deletion strains, locus YMR001C, strain CDC5, hits give low values 0.95 | S. cerevisiae deletion strains, locus YNL006W, strain LST8, hits give low values 0.945 | S. cerevisiae deletion strains, locus YNL161W, strain CBK1, hits give low values 0.941 | S. cerevisiae deletion strains, locus YNL222W, strain SSU72, hits give low values 0.934 | S. cerevisiae deletion strains, locus YOR329C, strain SCD5, hits give low values 0.972 | S. cerevisiae deletion strains, locus YPL209C, strain IPL1, hits give low values 0.965 | S. cerevisiae deletion strains, locus YPR025C, strain CCL1, hits give low values 0.954

Reference: PubChem BioAssay AID1159580 (chemical genetic matrix, 2015)
